Assay [1] deals with p38-delta. The conditions noted are these: concentration: 1 μM, replicates: in singlicate; n = 1.
Assay [2] relates to T1, p38-gamma.
T1 construct: gene MAPK12
The conditions noted are these: concentration: 1 μM, replicates: in singlicate; n = 1.
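Further: KINOMEscan kinase panel screen.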

As to `Cc1ccccc1COc1cc(-n2cnc3cc(Cl)ccc32)sc1C(N)=O` [GW813349], the “%Inh” value is on record as 0% in assay [1] and 20% in assay [2].
In the same order, the values of `C[C@@H]1CC[C@H](C(=O)NC2CCCCC2)CN1c1cc(-c2ccc3c(N)n[nH]c3c2)nc(N)n1` [GSK2291363] are 42% and 45%.
Consider `CN1C(=O)C(Nc2ccccc2)=C(c2ccccc2)C1=O` [SB-300079], for which the “%Inh” value in assay [1] and in assay [2] was 0% in each case.
As for `CCn1c(-c2ccoc2)nc2cnccc21` [SB-733887], the figures for the “%Inh” value in assay [1] and in assay [2] were 25% and 12%, respectively.
For `COc1ccc(-c2coc3ccc(-c4nnc(SCc5cccc(C#N)c5)o4)cc23)cc1`, in that order: 16% and 7%.
